Most compounds without a hit are left out; they make up all but 3.5% or so of the library.
mHTT CaM bind – mutant huntingtin-calmodulin interaction inhibitors – biochemical, AlphaScreen, primary screen. P42858. AlphaScreen His-mHTT/GST-CaM binding, luminescence. inhibition, % at 15 µM. 3.6% of 190,000 active. AID 1671202, 2021;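 also: 0% = both proteins with DMSO and 100% = one protein alone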
Target sequence (P42858 whole entry, looked up, stated change not applied): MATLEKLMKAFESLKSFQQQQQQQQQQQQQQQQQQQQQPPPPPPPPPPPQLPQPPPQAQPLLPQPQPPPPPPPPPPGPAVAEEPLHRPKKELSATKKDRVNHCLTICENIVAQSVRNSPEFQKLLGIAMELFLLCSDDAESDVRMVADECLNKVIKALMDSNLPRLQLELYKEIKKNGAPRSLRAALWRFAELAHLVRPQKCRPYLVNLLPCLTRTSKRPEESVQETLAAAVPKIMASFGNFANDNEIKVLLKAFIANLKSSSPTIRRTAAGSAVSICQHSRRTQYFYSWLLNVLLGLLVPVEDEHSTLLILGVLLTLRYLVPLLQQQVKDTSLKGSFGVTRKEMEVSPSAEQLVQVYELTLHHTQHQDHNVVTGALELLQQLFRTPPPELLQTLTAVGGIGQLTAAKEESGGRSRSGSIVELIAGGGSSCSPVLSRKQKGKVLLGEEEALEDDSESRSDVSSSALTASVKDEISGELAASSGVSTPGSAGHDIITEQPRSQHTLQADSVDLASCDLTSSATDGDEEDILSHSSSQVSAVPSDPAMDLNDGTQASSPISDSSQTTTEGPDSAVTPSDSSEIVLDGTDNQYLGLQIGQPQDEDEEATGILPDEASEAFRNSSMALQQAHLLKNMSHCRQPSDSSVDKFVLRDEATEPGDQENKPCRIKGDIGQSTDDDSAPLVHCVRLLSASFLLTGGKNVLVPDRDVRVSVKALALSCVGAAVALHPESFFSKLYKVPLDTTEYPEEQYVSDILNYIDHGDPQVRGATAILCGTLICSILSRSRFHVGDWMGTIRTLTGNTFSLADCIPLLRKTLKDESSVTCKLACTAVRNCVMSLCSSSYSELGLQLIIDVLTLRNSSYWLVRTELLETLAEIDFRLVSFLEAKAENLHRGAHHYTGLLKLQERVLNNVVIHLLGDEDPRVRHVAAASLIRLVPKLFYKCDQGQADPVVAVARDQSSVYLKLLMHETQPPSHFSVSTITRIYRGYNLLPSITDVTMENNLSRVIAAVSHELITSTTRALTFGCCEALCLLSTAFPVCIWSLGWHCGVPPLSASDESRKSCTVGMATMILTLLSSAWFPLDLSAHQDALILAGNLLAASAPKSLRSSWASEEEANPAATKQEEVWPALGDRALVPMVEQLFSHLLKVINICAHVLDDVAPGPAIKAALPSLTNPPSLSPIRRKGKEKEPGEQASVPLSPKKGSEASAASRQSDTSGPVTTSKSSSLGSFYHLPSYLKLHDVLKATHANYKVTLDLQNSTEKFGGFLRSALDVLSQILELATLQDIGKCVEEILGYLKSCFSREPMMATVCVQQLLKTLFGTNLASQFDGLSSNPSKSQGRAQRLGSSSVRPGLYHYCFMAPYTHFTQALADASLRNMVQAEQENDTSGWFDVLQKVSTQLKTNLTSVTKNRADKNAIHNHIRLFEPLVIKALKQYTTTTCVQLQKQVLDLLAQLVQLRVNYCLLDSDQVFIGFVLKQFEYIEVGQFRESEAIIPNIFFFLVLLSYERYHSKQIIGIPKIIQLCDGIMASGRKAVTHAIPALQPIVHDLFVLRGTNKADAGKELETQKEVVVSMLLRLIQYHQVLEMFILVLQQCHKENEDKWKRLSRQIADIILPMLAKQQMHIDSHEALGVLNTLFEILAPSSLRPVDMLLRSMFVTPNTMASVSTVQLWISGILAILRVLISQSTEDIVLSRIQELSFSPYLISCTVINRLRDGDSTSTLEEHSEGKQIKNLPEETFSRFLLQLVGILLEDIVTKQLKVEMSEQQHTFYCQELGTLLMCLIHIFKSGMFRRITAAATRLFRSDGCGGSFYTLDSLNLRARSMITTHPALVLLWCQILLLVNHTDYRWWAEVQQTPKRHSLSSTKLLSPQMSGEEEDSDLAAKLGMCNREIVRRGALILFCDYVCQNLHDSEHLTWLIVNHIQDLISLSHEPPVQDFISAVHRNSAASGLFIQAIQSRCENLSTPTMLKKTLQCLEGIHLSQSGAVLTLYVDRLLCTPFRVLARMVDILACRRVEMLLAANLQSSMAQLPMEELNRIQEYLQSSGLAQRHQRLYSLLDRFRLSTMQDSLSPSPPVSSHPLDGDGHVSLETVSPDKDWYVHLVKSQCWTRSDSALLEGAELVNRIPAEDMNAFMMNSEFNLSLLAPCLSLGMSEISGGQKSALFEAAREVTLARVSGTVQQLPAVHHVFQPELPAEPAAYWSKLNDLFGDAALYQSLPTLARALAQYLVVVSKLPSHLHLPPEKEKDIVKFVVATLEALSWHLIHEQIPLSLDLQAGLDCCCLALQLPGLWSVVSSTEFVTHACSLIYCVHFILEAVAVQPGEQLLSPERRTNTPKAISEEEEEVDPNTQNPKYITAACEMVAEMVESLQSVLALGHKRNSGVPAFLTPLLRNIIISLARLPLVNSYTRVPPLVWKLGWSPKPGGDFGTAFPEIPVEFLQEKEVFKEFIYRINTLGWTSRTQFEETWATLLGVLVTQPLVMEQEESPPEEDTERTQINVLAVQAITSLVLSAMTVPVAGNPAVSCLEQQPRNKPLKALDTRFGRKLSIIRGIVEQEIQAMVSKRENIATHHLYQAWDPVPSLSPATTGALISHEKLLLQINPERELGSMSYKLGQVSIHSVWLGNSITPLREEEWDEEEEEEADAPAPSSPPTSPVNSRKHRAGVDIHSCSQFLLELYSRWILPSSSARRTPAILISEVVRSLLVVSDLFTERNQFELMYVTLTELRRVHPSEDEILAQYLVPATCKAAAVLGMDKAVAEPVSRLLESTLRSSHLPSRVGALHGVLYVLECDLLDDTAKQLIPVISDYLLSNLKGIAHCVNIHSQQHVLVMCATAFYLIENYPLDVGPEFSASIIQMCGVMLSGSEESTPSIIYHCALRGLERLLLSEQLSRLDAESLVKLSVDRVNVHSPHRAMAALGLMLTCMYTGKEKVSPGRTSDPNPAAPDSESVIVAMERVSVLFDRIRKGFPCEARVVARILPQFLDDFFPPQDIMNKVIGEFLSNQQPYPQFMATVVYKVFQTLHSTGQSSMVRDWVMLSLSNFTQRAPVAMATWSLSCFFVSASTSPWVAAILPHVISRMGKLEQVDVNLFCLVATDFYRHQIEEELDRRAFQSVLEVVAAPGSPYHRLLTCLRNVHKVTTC
Pf apPOL block – Pf-apPOL inhibitors, biochemical, fluorescence; Recombinant Pf-apPOL, molecular beacon fluorescence, 1.5 h; inhibition, % at 10 µM; 0.25% of 210,000 active
Active calls of the source: *; / = no result given; ! = not confirmed by another sample. Rule as the data show it: active = inhibition above about 50%; inactive = the rest.

SMILES | mHTT CaM bind | Pf apPOL block
COc1ccc(C(=O)N=C2C=C(C)C(=O)C(C)=C2)cc1 | 0 | 4
COc1ccc(N2CCN(C(=O)c3ccnc(-c4cccs4)c3)CC2)cc1 | 50* | -2
O=C(NCCn1ncc2c(NCCc3ccccc3)ncnc21)c1ccc(F)cc1F | -9 | -24
Cc1nnc(NC(=O)CN2CC(c3nc(Cc4ccccc4)no3)C2)s1 | -3 | -5
Cc1ccc2c(c1)C1C=CCC1C(c1ccccc1Br)N2 (stereo not drawn) | 77* | -8
O=C(O)C1CSC(c2cc(Cl)cc(Cl)c2O)N1 (stereo not drawn) | 91* | 0
FC(F)(F)c1cc(Nc2nnc(N=Nc3ccccc3)s2)cc(C(F)(F)F)c1 | / | -7
CC(C)n1cc2cc(C(=O)NCc3ccc(N4CCOCC4)cc3)sc2c1 | 33 | 4
O=C1C=CC(=O)C(C2=C3C(=O)N(CCc4ccccc4)CC(=O)N3CCC2)=C1 | 80* | -5
CCc1ccc(C2C(C#N)=C(N)N(c3ccc([N+](=O)[O-])cc3)C3=C2C(=O)CC(C)(C)C3)s1 (stereo not drawn) | 49 | 1
Cc1cccc(NC(=O)c2sc3nc(-c4ccccc4)cn3c2C)n1 | 50* | -1
O=C(Nc1ccc2nc(-c3ccco3)c(-c3ccco3)nc2c1)N1CCOCC1 | 76* | -5
CC(C)(C)OC(=O)N1CCC(CNS(=O)(=O)c2ccc3c(c2)OCCO3)CC1 | / | 63*!
O=C(C=CC(=O)Nc1ccccc1C(F)(F)F)Nc1ccccc1C(F)(F)F | / | 3
CN(CC(=O)N1CCc2ccccc21)S(=O)(=O)c1ccc2[nH]c3c(c2c1)CCCC3 | 5 | -2
C(=C\c1ccccc1)/C1=Nc2ccccc2NC(c2ccccc2)C1 (stereo not drawn) | 81* | -5
COCCCN1C(=S)NC2c3cc([N+](=O)[O-])ccc3OC1(C)C2C (stereo not drawn) | 0 | -4
COc1ccccc1[C@@H]1C(c2cccc(C)c2)=NN(c2ccc(Br)cc2)[C@H]1C(=O)N1CCOC1=O | -16 | -9
O=C(NCc1ccccc1)C1CCCN(C(=O)c2cccc(Cl)c2)C1 (stereo not drawn) | 27 | 0
O=c1cc(CO)oc(C(Nc2ccccn2)c2ccc(F)cc2)c1O (stereo not drawn) | 33 | -2
CCOc1ccc(N2CN=C3SCC(=O)N3C2)cc1 | 7 | 0
CCC(=O)NCc1nc2c(n1CC)CN(S(=O)(=O)c1ccc(Cl)cc1)CC2 | 3 | -9
CCSc1ccc(Cc2nnc(NC(=O)c3cccs3)o2)cc1 | 57* | -221
N#CC1=C(N)Oc2n[nH]c(-c3cccs3)c2C1c1cccs1 (stereo not drawn) | 7 | 2
Cc1cccc(NC(c2ccc(Br)cc2)c2ccc3cccnc3c2O)n1 (stereo not drawn) | 97* | 4
SMILES | mHTT CaM bind | Pf apPOL block
O=[N+]([O-])c1ccc(-c2csc(N3CCCC3)n2)cc1 | -2 | -2
CC1C(=O)N(Cc2cn(Cc3ccco3)nn2)CCS(=O)(=O)N1Cc1ccc(-c2ccccc2C(F)(F)F)cc1 (stereo not drawn) | 68* | -3
COc1ccc(OCC(O)CN2CCN(c3ccc(OC)cc3)CC2)cc1 (stereo not drawn) | 2 | 0
CCCNc1cc(N2CCCC(CCC(=O)NCc3ccccc3Cl)C2)ncn1 (stereo not drawn) | -2 | -9
CCOC(=O)CNC(=O)N1CCC2(CC1)Nc1ccccc1-n1cccc12 | 56* | -6
N#C/C(=C\c1ccc2c(c1)OCO2)c1[nH]nc(N)c1C#N | 20 | -3
CCC1CCCCN1C/C=C/c1ccc(N(C)C)cc1 (stereo not drawn) | 68* | -7
Cc1ccc(CSc2nc3ccccc3[nH]2)cc1 | -18 | 0
O=C(COc1ccccc1Cl)N1CCCCC1CCN1CCCCC1 (stereo not drawn) | 0 | -11
O=C1C=CC(=O)C(C2=C3C(=O)N(CCc4c[nH]c5ccccc45)CC(=O)N3CCC2)=C1 | 63* | -3
Cc1cc(C)n2c(Br)c(CSc3nncn3-c3ccccc3)nc2n1 | 3 | -4
COC(=O)CNC(=O)N1CCC2(CC1)Nc1cc(F)ccc1-n1cccc12 | 33 | -5
CCOc1ccc(Nc2nc(-c3c(C)nc4cc(C)ccn34)cs2)cc1 | 67* | -26
N#CC1=C(N)Oc2c(oc(CO)cc2=O)C1c1cc2c(cc1[N+](=O)[O-])OCO2 (stereo not drawn) | 12 | 9
Cc1ccc(C(=O)Nc2ccccc2O)cc1 | -5 | -2
O=C(Nc1c(F)cccc1F)N1CCc2[nH]cnc2C1c1ccccc1 (stereo not drawn) | 2 | -8
CCc1nnc(NC(=O)c2ccc(S(=O)(=O)N3CCc4ccccc4C3)cc2)o1 | 55* | -6
N#Cc1c(C(F)(F)F)cc(-c2ccccc2)nc1SCCC(N)=O | -24 | -9
C=CCOc1ccc(C(Nc2ccccn2)c2ccc3ccc(C)nc3c2O)cc1 (stereo not drawn) | 67* | -5
CSc1nc2ccccc2n1CC(=O)NC(c1ccccc1)c1ccccc1 | 57* | 0
Cc1nc(-c2ccccc2)sc1C(=O)N1CCC(CC(=O)NC2CCCCC2)CC1 | 24 | -6
O=C(NCCCN1CCN(c2ccccc2)CC1)c1ccccc1C(F)(F)F | -9 | -4
COc1ccc(CCCC(=O)Nc2ccc(I)cc2C)cc1 | -4 | 93*
COc1ccc2c(c1)C(C)=CC(C)(C)N2C(=O)C(C)N1C(=O)c2ccccc2C1=O (stereo not drawn) | 10 | -4
COc1ccc2nc(NC(=O)Cn3c(-c4ccccc4F)nc4ccccc4c3=O)sc2c1 | 100* | -8
SMILES | mHTT CaM bind | Pf apPOL block
COc1cccc(Oc2nccnc2N2CCC(C(=O)Nc3cccc(Cl)c3)CC2)c1 | 26 | -3
CCOc1ccccc1NC(=O)c1c(NC(=O)CN2CCOCC2)sc2c1CCC2 | -4 | 0
CN(CC(=O)Nc1ccc2c(c1)Cc1ccccc1-2)C(=O)c1ccc(=O)[nH]c1 | 12 | -15
CCOc1ccccc1C(=O)Nc1ccccc1Br | -32 | 2
Cc1ccc(NC(=O)N2CCN(c3cccc(C)c3)C(=O)C2C)cc1 (stereo not drawn) | -5 | 0
CC(=O)Nc1ccc(N=Cc2cc3c(cc2[N+](=O)[O-])OCO3)cc1 | 44 | 0
CSc1ccc(C=Nc2ccccn2)cc1 | 0 | /
CC(C)CC1C(=O)N(Cc2cn(Cc3ccco3)nn2)CCS(=O)(=O)N1Cc1ccc(-c2ccccc2)cc1 (stereo not drawn) | 68* | -4
O=C(NC1CC1c1ccccc1)C1CC1c1ccccc1 (stereo not drawn) | -5 | 3
NC(=O)c1cc2c(Cl)ccc3c2n1CCO3 | 4 | -6
O=C(NCC12CC3CC(C1)CC(CNC(=O)c1ccc(F)cc1)(C3)C2)c1ccc(F)cc1 | -2 | -10
CCNC(=O)c1nc(-c2oc3c(C)cccc3c2C)no1 | -7 | 2
CN(C)c1cccc(C(=O)N2CCC(CCOc3cccc(F)c3)CC2)c1 | 84* | -2
CC(C)CC1C(=O)N(Cc2cn(CCC3OCCCO3)nn2)CCS(=O)(=O)N1Cc1ccc(-c2ccc(Cl)c(Cl)c2)cc1 (stereo not drawn) | 60* | -4

Screening results: PubChem BioAssay, University of Kansas High Throughput Screening Laboratory
